Results taken from PubChem BioAssay (NCI).
The panel holds about 83,000 compounds, 20% with a hit somewhere; the sample as a whole holds those more often.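 The test compound was applied at a single concentration to cells in 96-well plates for 48 hours, and percent growth was recorded.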 A number with no mark means an inactive call. The source made the active and inactive calls. The calls were made as follows: active = growth percent below 10; inactive = the rest.

Tests used:
Assay in all cases: NCI-60 one-dose screen, 48 h (100 = growth as untreated, 0 = no growth, -100 = all killed)
Conditions in all cases: 10 µM unless noted
[1] = system: RPMI-8226 leukemia
[2] = system: OVCAR-8 ovarian
[3] = system: OVCAR-4 ovarian
[4] = system: SK-OV-3 ovarian
[5] = system: IGROV1 ovarian
[6] = system: HS 578T breast
[7] = system: NCI/ADR-RES ovarian
[8] = system: OVCAR-5 ovarian
[9] = system: OVCAR-3 ovarian

Structure (SMILES)	growth [1]	growth [2]	growth [3]	growth [4]	growth [5]	growth [6]	growth [7]	growth [8]	growth [9]
CCCCCc1ccc(S(=O)(=O)Nc2cc(-c3csc(N)n3)ccc2OC)cc1	78.2%	95.9%	100%	127%	84.5%	97.1%	88%	–	–
CC1=C(SCC(=O)OCCCCCC(C)C)C(=O)c2ccccc2C1=O	61%	92.1%	70.1%	104%	79.8%	91.8%	100%	113%	74%
CC(C)(C)Nc1nc2c(OCCc3ccccc3)cccn2c1-c1ccc([N+](=O)[O-])cc1	43.1%	64%	42.3%	76.5%	56.9%	78.3%	51.6%	67.3%	50.6%
Cc1ccc2c(n1)C(=O)C(Cl)=C(Nc1ccc(C(C)C)cc1)C2=O	-21.7% (active)	8.76% (active)	-74% (active)	106%	-53% (active)	55.6%	49.9%	103%	-55.7% (active)
CCN(CC)CCOc1ccc(C(=C(C)Cc2ccc(OC)cc2)c2ccc(OCCN(CC)CC)cc2)cc1	-25% (active)	74.5%	89.1%	93.5%	68.9%	72.9%	85.4%	–	31.2%
O=C(CCCCCCN1CC(=O)N2[C@@H](c3ccc(Cl)s3)c3[nH]c4ccccc4c3C[C@H]2C1=O)NO	17%	38.5%	64.6%	78.7%	–	65.5%	98.5%	39.3%	–
O=C(CSc1nc2ccccc2c(=O)n1-c1ccc(Cl)c(Cl)c1)Nc1ccc(S(=O)(=O)Nc2ccc(Cl)nn2)cc1	106%	94%	97.7%	88.8%	95.8%	91.2%	–	91.1%	106%
COc1ccc(C2CC(c3cccc(OCCCCOc4cccc(C5=NOC(c6ccc(OC)cc6)C5)c4)c3)=NO2)cc1 (stereo not given)	-21.9% (active)	93.5%	90.3%	106%	89.6%	109%	107%	–	96.2%
O=c1[nH][nH]c(-c2ccc(F)cc2)c1-c1nc2ccccc2s1	97.4%	100%	106%	88.6%	86.8%	96.9%	86.8%	95.9%	108%
CC1=C(C)C(=O)C(Nc2ccc(C)c(C)c2)=C(Br)C1=O	29.8%	100%	55.1%	100%	90.9%	97.4%	82.7%	111%	109%
CCc1cc2c(cc1Cl)nc1c(=O)[nH]c(=O)nc-1n2CCOCC(C)C	–	59.2%	44.1%	111%	58.6%	98.2%	74.1%	120%	–
COC(=O)c1cccc(NC2=C(Cl)C(=O)c3nc(C)ccc3C2=O)c1	3.31% (active)	77.4%	-97.6% (active)	87.6%	-58.1% (active)	102%	89.7%	99.8%	4.2% (active)
COc1ccccc1/C=C/C(=O)c1nnn(-c2ccc(F)cc2)c1C	20.9%	44.9%	59.2%	95.8%	45.6%	78.3%	34.3%	89.5%	–
CCOC(=O)c1cccnc1Nc1ccc(NC(=O)Nc2ccc(Cl)c(C(F)(F)F)c2)cc1	16%	39.3%	–	70.1%	29.9%	84.5%	35.3%	85.7%	–
O=C(CSc1nnc(-c2cccs2)n1-c1ccccc1)Nc1ccccc1	99.7%	53.5%	56.3%	80.1%	89.9%	33.2%	61.9%	96.7%	84.2%
CSc1ccc(C(=NNS(=O)(=O)c2ccc(C)cc2)c2ccc(Cl)cc2)cc1	97.8%	99.5%	102%	111%	96.8%	101%	98.2%	94.3%	–
O=C1Nc2ccc(F)cc2/C1=C\C(=O)c1ccc(NS(=O)(=O)c2ccccc2)cc1	67.6%	91.1%	93.2%	112%	87.2%	110%	96.7%	107%	–
Cn1cc(-c2cc3ncnc(Nc4ccc(NC(=O)Nc5cc(C(C)(C)C)on5)cc4)c3s2)cn1	5.73% (active)	44.2%	41%	20.4%	19.8%	14.9%	61.6%	30.4%	54.9%
Cc1ccc(NC(=O)/C=C/c2ccc(OCCCOc3ccc4c(C)cc(=O)oc4c3)cc2)cc1	–	52.3%	19.9%	79.8%	73.3%	40%	–	91.6%	–
C#C[C@]1(O)CC[C@H]2[C@@H]3CC=C4c5sc(NCc6ccccc6)nc5CC[C@]4(C)[C@H]3CC[C@@]21C	-25.3% (active)	65.2%	–	-10% (active)	76.8%	-4.78% (active)	72.4%	–	–
